Screens (PubChem)
Shown are actives, neighbours in structure and some others; about 1.8% of the full set was active somewhere.
Vif-A3G inh: Vif-A3G binding inhibition; Q9HC16; HeLa A3G-eYFP + Vif (tagged APOBEC3G with the HIV-1 protein that degrades it), YFP fluorescence, overnight; Potency, µM (top dose mostly 46.1 µM), for inactives: at the highest dose activity, negative = active, most hits filed as inhibitors; actives 0.076% (n = 410,000); also: % is scaled to controls: 0 for no effect and ±100 for the full control effect; nearly all actives have a fitted effect of over 60% in size
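Read-out is eYFP fluorescence (Ex 488/Em 500-530) from Vif-expressing HeLa A3G-eYFP cells; more signal means A3G escaped Vif-mediated degradation. Cells plated overnight, compound pinned in, incubated overnight at 37 deg C.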
TrxR1 inh: rat TrxR1 inhibition; recombinant rTrxR1, NADPH fluorescence consumption, selenite substrate; O89049; AID 588453; actives 1% (n = 390,000); Potency, µM (series often up to 114 µM), without a hit: at the highest dose activity change, negative = inhibition, most hits filed as inhibitors; also: % is scaled to controls: 0 for no effect and ±100 for the full control effect; nearly all actives have a fitted effect of over 65% in size
Target sequence (O89049 whole entry, looked up): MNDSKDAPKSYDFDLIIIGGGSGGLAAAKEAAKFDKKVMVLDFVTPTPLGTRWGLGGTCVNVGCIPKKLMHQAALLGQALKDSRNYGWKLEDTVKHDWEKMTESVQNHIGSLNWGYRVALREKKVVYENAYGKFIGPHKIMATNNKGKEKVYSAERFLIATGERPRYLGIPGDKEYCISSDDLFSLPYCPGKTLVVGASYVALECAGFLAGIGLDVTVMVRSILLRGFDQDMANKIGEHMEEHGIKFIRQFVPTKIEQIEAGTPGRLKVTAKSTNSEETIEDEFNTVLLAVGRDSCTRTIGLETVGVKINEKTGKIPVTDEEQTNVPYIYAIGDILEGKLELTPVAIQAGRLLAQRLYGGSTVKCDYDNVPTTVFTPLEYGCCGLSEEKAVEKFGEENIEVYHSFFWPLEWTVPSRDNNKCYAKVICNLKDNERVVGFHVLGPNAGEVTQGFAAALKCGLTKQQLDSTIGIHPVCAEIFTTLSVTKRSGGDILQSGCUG
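Rat TrxR1 (90 nM in the dispensed reagent) was pre-reduced with 400 uM NADPH for 5 min at room temperature, then incubated with compound for 15 min. After 400 uM selenite was added, NADPH fluorescence (Ex 340/Em 450 nm) was followed for 8 min.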
Vif-A3F inh: blocks the Vif interaction with APOBEC3F. HeLa A3F-eYFP + Vif (tagged APOBEC3F with the HIV-1 protein that degrades it), YFP fluorescence increase. Potency, µM (doses to about 46.1 µM), inactives show at the top dose activity, negative = active. actives 0.2% (n = 390,000). AID 602313; also: % of control where 0% means no effect; nearly all actives have a fitted effect of over 65% in size
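HeLa cells stably expressing Vif plus C-terminally eYFP-tagged A3F were seeded, incubated overnight at 37 deg C, dosed with compound, incubated overnight again at 37 deg C. Yellow fluorescence (Ex 488/Em 500-530) reported blocked Vif-mediated A3F-eYFP degradation.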
VDR inhibitor: blocks the human vitamin D receptor; actives 0.93% (n = 400,000); AID 504847; VDR-SRC2-3 peptide fluorescence polarization, 2 h; Potency, µM, inactives show max response, negative = inhibition, most hits filed as inhibitors; also: % is scaled to controls: 0 for no effect and ±100 for the full control effect
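Compounds are added to VDR with labelled SRC2-3 coactivator peptide and held 2 h at room temperature. Inhibition of the VDR–peptide interaction is then read as a change in fluorescence polarization.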
TrxR1 substrate: rat thioredoxin reductase 1 substrate activity; O89049; purified TrxR1 substrate turnover, NADPH consumption readout; Potency, µM (doses to about 114 µM), without a hit: at the top dose activity change, negative = substrate turnover; actives 0.01% (n = 390,000); AID 588456; also: % is scaled to controls: 0 for no effect and ±100 for the full control effect; nearly all actives have a fitted effect of over 50% in size
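Rat TrxR1, dispensed at 90 nM, was prereduced with 400 uM NADPH (final) for 5 min at ~22 deg C, then incubated with compound 15 min before 400 uM selenite. A first-read NADPH fluorescence drop versus no-compound background flagged substrates.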
Starred values were filed as active, the others as inactive; ? = inconclusive; · = not tested or not shown; ! = not active in a repeat; [ ] = another dose, or the depositor's remark. Calls follow the shape of the dose curve; as a rule, active = well fitted curve in the direction sought with a large enough effect; inconclusive = small, poorly fitted or top-dose-only effect, or another doubt; inactive = no such curve, though single readings can be large; an effect the other way counts as inactive or inconclusive. Potency is read from the fitted curve at half-maximal effect.

SMILES	Vif-A3G inh	TrxR1 inh	Vif-A3F inh	VDR inhibitor	TrxR1 substrate
O=C1Nc2ccc(S(=O)(=O)NCc3ccco3)c3cccc1c23	3%	45µM*	-3%	1%	9%
Cc1cc(N2CCN(C)CC2)nc2ccc(NC(=O)Nc3ccccc3Cl)cc12	-1%	15%	-5%	-2%	31%
Cc1ccccc1NC(=O)/C=C/c1ccc([N+](=O)[O-])s1	6.3µM*	-27%	10µM*	-13%	-9%
O=c1[nH]c2c(-c3nc(-c4ccc(F)cc4)cs3)c(O)cn2c2ccc(Br)cc12	2%	8%	·	·	3%
CC1=C(/C=C/C(=C/C=C/C(C)=C/C(=O)O)c2ccc(C)cc2)C(C)(C)CCC1	·	·	·	22µM*	·
CC(=O)c1ccc(NC(=O)C2C3C=CC(O3)C2C(=O)O)cc1 (centres undefined)	4%	-5%	1%	14%	-11%[57.1 µM]
Cc1oc(-c2ccc(Cl)cc2)nc1CS(=O)CC(=O)NC1CCCC1 (centres undefined)	4%	45µM*	-4%	-5%	-5%
CCCCCCc1ccc(C(=O)CCN(C)C)cc1	-4%	10µM*	·	·	-1%
Cc1ccc2c(c1)C(c1ccc(F)cc1)N(C(=O)COc1ccc(Cl)cc1Cl)CC(=O)N2 (centres undefined)	-1%	27%	2%	-14%	8%[2.29 µM]
COC(=O)c1ccc(S(=O)(=O)N2CCc3ccccc32)cc1	?	15%	-10%	-5%	-1%
COc1ccc(N=C2NC(=O)/C(=C/C=C/c3ccccc3)S2)cc1	-8%	6%[57.1 µM]	5%	5%	-5%[57.1 µM]
Cn1c(=O)c2[nH]c(N=NNc3ccccc3F)nc2n(C)c1=O	0%	8%[57.1 µM]	-4%	79µM*	-19%[57.1 µM]
CCOc1ccc(NC(=O)c2nc(S(=O)(=O)Cc3ccc(F)cc3)ncc2Cl)cc1	-6%	4.5µM*	·	·	1%
COc1ccc(NC(=O)CSc2ccccc2)cc1S(=O)(=O)N1CCOCC1	0%	-16%	0%	-5%	-8%
COc1ccc(C2CC(=O)N3CN(C4CCCCC4)CSC3=C2C#N)c(OC)c1 (centres undefined)	-3%	-19%	0%	?	4%
CCOCN(C(=O)Cn1cnc2cc(C)c(C)cc21)c1c(C)cccc1CC	?	1%	1%	5%	1%
O=C(Nc1cccnc1)c1ccc2nc(-c3ccccc3)c(-c3ccccc3)nc2c1	0%	10%	3%	3%	-3%
COc1cc2nc(N3CCN(C)CC3)nc(NC3CCN(Cc4ccccc4)CC3)c2cc1OC	·	-9%	·	·	18%
CCSc1nc(=S)cc(C)[nH]1	-4%	?	-10%	79µM*	4%
CC(C)(C)n1ncc2c(=O)n(Cc3c(Cl)ccc(Cl)c3Cl)cnc21	1%	9%	·	·	-1%
Cc1ccc(C)c(-n2c(SCC(=O)NCC3CCCO3)nnc2-c2ccoc2C)c1 (centres undefined)	-10%	28µM*	1%	1%	3%
O=c1[nH]c(=S)[nH]c2c1C(c1ccc(Br)cc1)c1c([nH]c(=S)[nH]c1=O)O2	-13%	?	7%	89µM*	0%
Cc1ccc(-c2[nH]ncc2CNCc2ccc(CN(C)C)cc2)cc1	3%	4%	·	-15%	-1%
CCOC(=O)C(NC(=O)CC)(Nc1nc2c(s1)CCCC2)C(F)(F)F (centres undefined)	-1%	-14%	1%	15%	7%
COc1cc(CNc2ccc3c(c2)CCC3)cc(OC)c1O	2%	0.4µM*	-2%	-15%	7%
SMILES	Vif-A3G inh	TrxR1 inh	Vif-A3F inh	VDR inhibitor	TrxR1 substrate
O=C(COC(=O)c1ccc(Cl)c([N+](=O)[O-])c1)NC1CCCC1	-9%	6%	7%	6%	5%
COc1ccccc1NC(=O)C1CCN(C(=O)c2sc3nc[nH]c(=O)c3c2C)CC1	1%	9%[57.1 µM]	4%	-6%	-3%[57.1 µM]
COc1ccc(OC)c(Nc2nc(=O)c3cccnc3s2)c1	-7%	-11%	2%	45µM*	-6%
O=Cc1ccc(/C=C2\C=Cc3ccccc32)cc1	-16%	-16%	·	·	4%
CCOc1ccc2nc(NC(=O)c3nc(SC(C)C)ncc3Cl)sc2c1	2%	8%	5µM*	3%	-6%
O=c1c(Cl)c(NCCCO)cnn1-c1nc2ccccc2[nH]1	?	3.5µM*	-10%	-16%	-2%
O=C1/C(=C\c2cc([N+](=O)[O-])ccc2O)SC(=S)N1Cc1ccc(Cl)cc1	?	3%	13µM*	?	-7%
CCOc1cc(/C=C2\C(=O)N(c3ccc(C(N)=O)cc3)N=C2C)ccc1OC(=O)c1cccs1	-11%	?	-8%	50µM*	5%[57.1 µM]
COc1cc(/C=C2/SC(=S)N(CCC(=O)Nc3ccccc3)C2=O)cc(OC)c1OC	?	1%	11µM*	-1%	-10%
O=C(c1cc(COc2ccc(F)cc2F)on1)N1CCN(C(=O)c2ccco2)CC1	-1%	50µM*	7%	-16%	2%
CC(C)OC(=O)CSc1nc2ccccc2s1	-5%	9%	0%	-2%	2%[57.1 µM]
Brc1ccc(Nc2c3c(nc4nncn24)CCC3)cc1	·	22µM*	·	-4%	5%
COc1ccc(C(=O)CCN2CCCC(C)C2)cc1 (centres undefined)	0%	?	-6%	71µM*	13%[57.1 µM]
N#C/C(=C\c1cc(Br)ccc1F)C(=O)NC1CC1	-10%	20µM*	1%	?	-1%
Cc1ccc2[nH]cc(C(O)c3c[nH]c4ccc(C)cc34)c2c1	-2%	12%	·	·	0%
Cc1ccc2nc(NS(=O)(=O)c3ccc(Cl)cc3)c(Nc3ccc(C(=O)O)cc3)nc2c1	-3%	-21%	4.5µM*	?	4%
COc1ccc(/C(O)=C2/C(=O)C(=O)N(CCN3CCOCC3)C2c2ccccn2)cc1 (centres undefined)	-1%	50µM*	-10%	-20%	-3%
CN(C(=O)CSc1nc(C2CCCC2)nc2c1c(=O)n(C)c(=O)n2C)c1ccccc1	0%	8%[57.1 µM]	-22%	4%	3%[57.1 µM]
CC(C)C(=O)Nc1cc(S(=O)(=O)N2CCOCC2)ccc1N1CCCCC1	-2%	19%	-3%	71µM*	3%
COc1ccc(-c2nc(N3CCN(S(=O)(=O)c4ccccc4)CC3)c3ccccc3n2)cc1	-1%	29%	·	-17%	4%
CN1CCN(c2oc(-c3ccc(OCc4ccc(Cl)cc4)cc3)nc2C#N)CC1	2%	31%	·	3%	12%
C[C@@H](C(=O)NCc1ccccc1)[C@@H]1C[C@@]1(C)[C@@H](NC(=O)OCc1ccccc1)c1ccccc1	-1%	0%	-7%	1%	-3%
Nn1c(SCC(=O)NCCC2=CCCCC2)nnc1-c1cccnc1	2%	2%	-4%	-8%	0%
CNc1cc(-c2ccccc2C)ncn1	·	·	·	50µM*	·
